Test [1] deals with Aldehyde dehydrogenase, mitochondrial (Homo sapiens) (UniProt P05091). Nature of the test: qHTS for Inhibitors of the Aldehyde Dehydrogenase Family (ALDH2) Primary screen (AID 2061308).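 Also: plate controls were vehicle for no effect and reference inhibitor for full effect; nearly all actives have a fitted effect of over 55% in size.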
Test [2] has as its target Retinaldehyde dehydrogenase 3 (Homo sapiens) (UniProt P47895). Nature of the test: qHTS for Inhibitors of the Aldehyde Dehydrogenase Family (ALDH1A3) Primary screen (AID 2061315).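 Also: plate controls were DMSO vehicle for no effect and reference inhibitor for full effect.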 In general terms: Quantitative high-throughput screening tests each substance at several concentrations.

The values that follow come from PubChem BioAssay (NCATS).

Results filed as inconclusive are left out. A number with no mark means an inactive call. The source made the active and inactive calls. Calls follow the shape of the dose curve; as a rule, active = well fitted curve in the direction sought with a large enough effect; inconclusive = small, poorly fitted or top-dose-only effect, or another doubt; inactive = no such curve, though single readings can be large; an effect the other way counts as inactive or inconclusive.

On to `Cc1nc(NCc2ccccc2)c2nc(-c3ccccc3)n(CCN3CCCC3)c2n1`, for which the Potency entry in test [1] and in test [2] was “inactive” throughout.
With `N#Cc1ccc(NS(=O)(=O)c2ccc(NC(=O)Cc3ccc(F)c(Cl)c3)cc2)cc1`, the Potency result in test [1] and in test [2] was “inactive” each time.
Take `O=C(O)c1ccc(-c2cccc(-c3nn4c(=O)cc(N5CCNCC5)nc4s3)c2)cc1`: the Potency result in test [1] and in test [2] was “inactive” in each case.
For `O=C1CCCC2=C1C(c1[nH]ncc1Cl)NC(=NCc1cccs1)N2` (stereo not given), the Potency result in test [1] and in test [2] was “inactive” throughout.
Regarding `C/C=C(\C)C(=O)OC1C(C)C2(O)C(C=C(CO)CC3(O)C(=O)C(C)=CC32)C2C(C)(C)C12OC(=O)C(C)C` (stereo not given), the Potency result in test [1] and in test [2] was “inactive” each time.
With `Cc1cc(S(=O)(=O)Nc2cnccc2C(=O)Nc2nc(-c3ccccc3)cs2)c(C)o1`, the Potency entry in test [1] and in test [2] was “inactive” throughout.
For the compound `O=C(O)C1CCC(C(=O)Nc2ccc([S+](=O)([O-])Nc3nccs3)cc2)CC1` (stereo not given), the Potency result in test [1] and in test [2] was “inactive” in each case.
With `Cc1cc(C)nc(NC(=S)N2CCN(c3nccc(C(F)(F)F)n3)CC2)c1`, the Potency result in test [1] and in test [2] was “inactive” in each case.
As to `CNc1oc(-c2ccc(F)cc2)nc1C#N`, the Potency entry in test [1] and in test [2] was “inactive” throughout.
Turning to `CC(=O)Nc1ccc(S(=O)(=O)Nc2ccc(C)c(C)c2)cc1`, the Potency result in test [1] and in test [2] was “inactive” in each case.
`COC(=O)c1ccc(O)c2ncc(NC3CCNCC3)cc12`: the Potency result in test [1] and in test [2] was “inactive” in each case.
Regarding `COc1ccc(C2=Nn3c(nnc3-c3ccccc3OC)SC2)cc1O[C@H]1CCOC1`, the Potency entry in test [1] and in test [2] was “inactive” throughout.
For the compound `COc1ccc(C2Nc3ccccc3C(=O)N2Cc2ccccc2OC)cc1COc1c(C)cc(NC(C)=O)cc1C` (stereo not given), the Potency entry in test [1] and in test [2] was “inactive” throughout.
`N=c1c2c(ccn1CCc1ccccc1)Oc1ccc3ccccc3c1C2c1ccccc1` (stereo not given): the Potency result in test [1] and in test [2] was “inactive” throughout.
Turning to `Cc1ccc(S(=O)(=O)Nc2cnccc2C(=O)Nc2ccncc2)cc1`, the Potency result in test [1] and in test [2] was “inactive” throughout.
For the compound `CCCCNc1nc(C)nc2c1nc(-c1ccccc1)n2CCCN(CC)CC`, the Potency result in test [1] and in test [2] was “inactive” throughout.
On to `CC(C)COc1ccc(-c2csc(N3CCC(C(N)=O)CC3)n2)cc1`, for which the Potency result in test [1] and in test [2] was “inactive” in each case.
As to `Cc1cc(CNc2ncnc3ccc(-c4ccc5c(c4)OCO5)cc23)c(C)o1`, the Potency result in test [1] and in test [2] was “inactive” throughout.
Turning to `CCc1cccc(CC)c1OCc1cc(C2Nc3ccccc3C(=O)N2Cc2ccco2)ccc1OC` (stereo not given), the Potency entry in test [1] and in test [2] was “inactive” throughout.
With `CN(C)CCCNC(=O)c1ccc(-c2cnc3c(O)ccc(C(=O)O)c3c2)cc1`, the Potency entry in test [1] and in test [2] was “inactive” each time.
Regarding `CC(=O)Nc1sc2c(c1-c1ccccc1F)CCNC2`, the Potency result in test [1] and in test [2] was “inactive” in each case.
Take `O=C(Nc1ccc2ccccc2c1)Nc1nnc(-c2ccccc2Cl)s1`: the Potency entry in test [1] and in test [2] was “inactive” throughout.
Regarding `O=S(=O)(Nc1nccs1)c1ccc(NCc2cccc(O)c2)cc1`, the Potency entry in test [1] and in test [2] was “inactive” each time.
Regarding `Cc1ccc(NC(=O)c2ccc3c(c2)CCC(=O)N3)cc1C`, the Potency entry in test [1] and in test [2] was “inactive” in each case.
On to `Cc1ccc(CNc2ncnc3ccc(-c4ccoc4C)cc23)o1`, for which the Potency result in test [1] and in test [2] was “inactive” in each case.
As to `COc1cccc(CNc2ccc(S(=O)(=O)Nc3cccnc3)cc2)c1O`, the Potency result in test [1] and in test [2] was “inactive” each time.
With `Cc1ccc(S(=O)(=O)NCCC(=O)Nc2nc(-c3ccccc3)cs2)cc1`, the Potency result in test [1] and in test [2] was “inactive” throughout.
Consider `CCOc1ccc(C(=O)Oc2ccc(-c3nc4ccccc4[nH]3)cc2)cc1[N+](=O)[O-]`, for which the Potency result in test [1] and in test [2] was “inactive” each time.
Regarding `O=C(Nc1ccc(-c2nc3ccccc3[nH]2)cc1)c1ccc2ncccc2c1`, the Potency result in test [1] and in test [2] was “inactive” throughout.
Regarding `Cc1ccc(-c2cc(C(=O)Nc3ccc(S(=O)(=O)N(C)C)cc3)c3ccccc3n2)cc1C`, the Potency result in test [1] and in test [2] was “inactive” in each case.
Turning to `COc1ccc(OC)c(-c2nnc3n2N=C(c2ccc(OC)c(OC)c2)CS3)c1`, the Potency result in test [1] and in test [2] was “inactive” each time.
With `COc1ccc(C2c3c(nc(C)[nH]c3=O)Oc3ccc4ccccc4c32)cc1OC` (stereo not given), the Potency entry in test [1] and in test [2] was “inactive” in each case.
For the compound `COc1ccc(C(=O)Nc2nnc(-c3ccco3)o2)cc1`, the Potency entry in test [1] and in test [2] was “inactive” throughout.
Consider `C[C@@H]1CN(S(=O)(=O)c2ccc3c(c2)OCCO3)CCN1S(=O)(=O)c1c(F)cccc1F`, for which the Potency result in test [1] and in test [2] was “inactive” each time.
Regarding `C[C@@H]1CN(c2c(F)c(F)c3c(=O)c(C(=O)O)cn(C4CC4)c3c2F)C[C@H](C)N1`, the activity change, negative = inhibition in test [1] was -0.742% [at 11.2 µM]; in test [2], 1.69% [at 11.2 µM].
`COc1ccc(C2Nc3cccc(OC)c3C(=O)N2Cc2ccco2)cc1COc1c(C)cc(NC(C)=O)cc1C` (stereo not given): the Potency entry in test [1] and in test [2] was “inactive” throughout.
As for `CCOc1ccc(CCNC(=O)c2cc3sccc3n2CCN2CCN(C)CC2)cc1OCC`, the Potency result in test [1] and in test [2] was “inactive” in each case.
Take `COc1cccc(C2c3c(ncn(-c4ccccc4SC)c3=N)Oc3ccc4ccccc4c32)c1` (stereo not given): the Potency result in test [1] and in test [2] was “inactive” each time.
Consider `CC(C)C[C@@H]1NC(=O)[C@@H](Cc2ccccc2)NC(=O)C(CCCCCC(=O)C2CO2)NC(=O)[C@@H]2CCCCN2C1=O` (stereo not given in full), for which the Potency entry in test [1] and in test [2] was “inactive” each time.
Take `COc1cc(NC(=O)C(OC(=O)CNC(=O)c2ccccc2)c2ccccc2)c(OC)cc1Cl` (stereo not given): the Potency result in test [1] and in test [2] was “inactive” in each case.
